Reference: PubChem BioAssay (NCATS)
Inconclusive results are not listed. Unmarked numbers belong to inactive results. Calls follow the shape of the dose curve; as a rule, active = well fitted cell-killing curve with a large enough effect; inconclusive = small, poorly fitted or top-dose-only effect; inactive = flat fitted curve, though single readings scatter.

test: qHTS assay to identify small molecule inhibitors of chordoma cells - UCH-2 (AID 1259356); details: UCH-2 chordoma viability, CellTiter-Glo ATP luminescence, 48 h; series mostly up to 46.1 µM; activity change, negative = inhibition: at the top concentration
% is scaled to controls: 0 for no effect and ±100 for the full control effect.

CCC(CC)(CC(=O)Nc1cccc(/C=C/c2nc(C3CCC3)cs2)c1)C(=O)O and NC(=O)n1c(O)c(C(=O)c2cccs2)c2cc(Cl)ccc21 are the same in “activity change, negative = inhibition” value: -18.1% for the first, -18.1% for the second.

Going from C=CCN1CCc2nc(N)sc2CC1 to N#C/C(=C1\SCC(c2ccccc2Cl)S1)n1ccnc1 (stereo not given), the “activity change, negative = inhibition” value rises from 4.32% to 8.62%.

First: CCOc1ccc(NC(C)=O)cc1
Second: COc1ccc(C(=O)c2ccccc2)c(O)c1
The “activity change, negative = inhibition” value of the first is higher: 12.8% for the first, 2% for the second.

Going from CCc1oc2ccccc2c1C(=O)c1cc(I)c(O)c(I)c1 to COc1ccc(CN(CCN(C)C)c2ncccn2)cc1, the “activity change, negative = inhibition” value falls from 10.7% to -0.94%.

For C[C@H]1[C@H]2CC[C@H]3[C@@H]4CC=C5C[C@@H](N(C)C)CC[C@]5(C)[C@H]4CC[C@]23CN1C, the “activity change, negative = inhibition” value was -0.639%.

For C[N+]12CCC(CC1)C(OC(=O)C(O)(c1ccccc1)c1ccccc1)C2 (stereo not given), the “activity change, negative = inhibition” value was 1.64% [at 20.6 µM].
